Experimental data from PubChem BioAssay AID1159580 (chemical genetic matrix, 2015).
The campaign covered roughly 5,500 compounds. About 2,000 (36%) were called active. About 18% were inconclusive and are not listed. Cut-off read from the data, not from the text of the source: active = normalized growth mostly below about 0.91 (no sharp cut-off); inconclusive = no clear call, values can overlap the other calls; inactive = mostly above about 0.92. The list shows a part of the results.

Experiment: chemical genetic growth profiling, strain panel (AID 1159580);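 note: tested at 20 µM; growth read once vehicle control cultures reached saturation at 30 °C; 1 = growth at the plate median or of vehicle wells; lower values mean less growth of the strain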
Details: S. cerevisiae deletion strains, growth OD
[1] = locus YAR019C, strain CDC15, active compounds read low
[2] = locus YBL105C, strain PKC1, active compounds read low
[3] = locus YBR135W, strain CKS1, active compounds read low
[4] = locus YBR136W, strain MEC1, active compounds read low
[5] = locus YBR160W, strain CDC28, active compounds read low
[6] = locus YDL017W, strain CDC7, active compounds read low
[7] = locus YDL028C, strain MPS1, active compounds read low
[8] = locus YDL101C, strain DUN1, active compounds read low
[9] = locus YDL108W, strain KIN28, active compounds read low
[10] = locus YDL132W, strain cdc53, active compounds read low
[11] = locus YDL214C, strain PRR2, active compounds read low
[12] = locus YDR052C, strain DBF4, active compounds read low
[13] = locus YDR054C, strain cdc34, active compounds read low
[14] = locus YDR226W, strain ADK1, active compounds read low
[15] = locus YDR477W, strain SNF1, active compounds read low
[16] = locus YER123W, strain YCK3, active compounds read low
[17] = locus YER133W, strain GLC7, active compounds read low
[18] = locus YFL009W, strain cdc4, active compounds read low
[19] = locus YFL029C, strain CAK1, active compounds read low
[20] = locus YFR003C, strain YPI1, active compounds read low
[21] = locus YFR019W, strain FAB1, active compounds read low
[22] = locus YFR028C, strain CDC14, active compounds read low
[23] = locus YGR040W, strain KSS1, active compounds read low
[24] = locus YGR052W, strain FMP48, active compounds read low
[25] = locus YGR092W, strain DBF2, active compounds read low
[26] = locus YHR030C, strain SLT2, active compounds read low
[27] = locus YHR079C, strain IRE1, active compounds read low
[28] = locus YHR082C, strain KSP1, active compounds read low
[29] = locus YHR205W, strain SCH9, active compounds read low
[30] = locus YIL147C, strain SLN1, active compounds read low
[31] = locus YJL095W, strain BCK1, active compounds read low
[32] = locus YJL128C, strain PBS2, active compounds read low
[33] = locus YJL157C, strain FAR1, active compounds read low
[34] = locus YJR016C, strain ILV3, active compounds read low
[35] = locus YJR066W, strain TOR1 (second series), active compounds read low
[36] = locus YJR066W, strain TOR1, active compounds read low
[37] = locus YKL048C, strain ELM1, active compounds read low
[38] = locus YKL067W, strain YNK1, active compounds read low
[39] = locus YKL101W, strain HSL1, active compounds read low
[40] = locus YKL193C, strain SDS22, active compounds read low
[41] = locus YKL203C, strain TOR2, active compounds read low
[42] = locus YLR113W, strain HOG1, active compounds read low
[43] = locus YLR133W, strain CKI1, active compounds read low
[44] = locus YLR403W, strain SFP1, active compounds read low
[45] = locus YML070W, strain DAK1, active compounds read low
[46] = locus YMR001C, strain CDC5, active compounds read low
[47] = locus YMR205C, strain PFK2 (second series), active compounds read low
[48] = locus YMR277W, strain FCP1, active compounds read low
[49] = locus YNL006W, strain LST8, active compounds read low
[50] = locus YNL020C, strain ARK1, active compounds read low
[51] = locus YNL161W, strain CBK1, active compounds read low
[52] = locus YNL183C, strain NPR1, active compounds read low
[53] = locus YNL207W, strain RIO2, active compounds read low
[54] = locus YNL222W, strain SSU72, active compounds read low
[55] = locus YNL307C, strain MCK1 (second series), active compounds read low
[56] = locus YOL078W, strain AVO1, active compounds read low
[57] = locus YOL136C, strain PFK27, active compounds read low
[58] = locus YOR061W, strain CKA2, active compounds read low
[59] = locus YOR119C, strain RIO1, active compounds read low
[60] = locus YOR231W, strain MKK1, active compounds read low
[61] = locus YOR329C, strain SCD5, active compounds read low
[62] = locus YPL031C, strain PHO85, active compounds read low
[63] = locus YPL153C, strain RAD53, active compounds read low
[64] = locus YPL204W, strain HRR25, active compounds read low
[65] = locus YPL209C, strain IPL1, active compounds read low
[66] = locus YPL256C, strain CLN2, active compounds read low
[67] = locus YPR025C, strain CCL1, active compounds read low
[68] = locus YPR106W, strain ISR1, active compounds read low
[69] = locus YPR111W, strain DBF20, active compounds read low
[70] = strain NNK1, active compounds read low
[71] = strain TSCII, active compounds read low

Measured: normalized growth

O=C(Nc1ccc(C(F)(F)F)cc1)N1CCN(c2ccnc3cc(Cl)ccc23)CC1
inactive: [1] 0.984 | [2] 0.977 | [3] 0.987 | [4] 0.973 | [5] 0.973 | [6] 0.994 | [7] 0.981 | [8] 0.982 | [9] 0.983 | [10] 0.995 | [11] 1.01 | [12] 0.983 | [13] 0.975 | [14] 0.983 | [15] 0.997 | [16] 1.02 | [17] 1.01 | [18] 0.985 | [19] 0.965 | [20] 0.988 | [21] 0.999 | [22] 0.984 | [23] 1 | [24] 1.08 | [25] 0.975 | [26] 1.08 | [27] 1.04 | [28] 1.1 | [29] 0.995 | [30] 0.981 | [31] 1.1 | [32] 0.993 | [33] 1 | [34] 0.993 | [35] 1.02 | [36] 1.11 | [37] 0.996 | [38] 0.992 | [39] 1.01 | [40] 0.988 | [41] 1.06 | [42] 1.01 | [43] 0.994 | [44] 1.02 | [45] 1.01 | [46] 0.98 | [47] 1.01 | [48] 0.99 | [49] 0.991 | [50] 1 | [51] 0.978 | [52] 1.04 | [53] 0.99 | [54] 0.982 | [55] 0.979 | [56] 0.991 | [57] 1.01 | [58] 1.01 | [59] 1.06 | [60] 1.02 | [61] 0.991 | [62] 1.01 | [63] 1.01 | [64] 0.997 | [65] 0.984 | [66] 1 | [67] 0.983 | [68] 0.986 | [69] 0.979 | [70] 0.979 | [71] 0.977

O=C(c1ccc2ccccc2c1)N1CCN(c2ccnc3cc(Cl)ccc23)CC1
active: [26] 0.821
inactive: [1] 1 | [2] 1 | [3] 0.997 | [4] 0.997 | [5] 0.995 | [6] 0.998 | [7] 0.991 | [8] 0.994 | [9] 0.99 | [10] 0.987 | [11] 0.957 | [12] 0.988 | [13] 0.981 | [14] 1 | [15] 0.958 | [16] 0.947 | [17] 0.965 | [18] 0.993 | [19] 1 | [20] 1 | [21] 0.941 | [22] 0.997 | [23] 0.959 | [24] 1.08 | [25] 0.977 | [27] 0.968 | [28] 1.01 | [29] 0.904 | [30] 0.996 | [31] 0.94 | [32] 0.98 | [33] 0.974 | [34] 0.998 | [35] 0.947 | [36] 0.96 | [37] 0.974 | [38] 0.962 | [39] 0.958 | [40] 0.992 | [41] 0.991 | [42] 0.955 | [43] 0.95 | [44] 0.951 | [45] 0.959 | [46] 0.992 | [47] 0.973 | [48] 0.995 | [49] 0.995 | [50] 0.945 | [51] 0.997 | [52] 0.953 | [53] 0.994 | [54] 0.995 | [55] 0.921 | [56] 0.997 | [57] 0.952 | [58] 0.973 | [59] 1.03 | [60] 0.955 | [61] 0.995 | [62] 0.953 | [63] 0.962 | [64] 0.939 | [65] 0.998 | [66] 0.929 | [67] 0.988 | [68] 0.999 | [69] 0.984 | [70] 0.987 | [71] 0.998

CC1CCN(C(=O)CC#N)CC1
inactive: locus YAL013W, strain DEP1, active compounds read low 1 | locus YBR229C, strain ROT2, active compounds read low 1 | [8] 1.02 | locus YDL134C, strain PPH21, active compounds read low 0.986 | locus YDR150W, strain NUM1, active compounds read low 1.02 | locus YEL061C, strain CIN8, active compounds read low 1.03 | locus YGR078C, strain PAC10, active compounds read low 1 | [26] 1.06 | locus YHR087W, strain rtc3, active compounds read low 1.02 | locus YJL187C, strain SWE1, active compounds read low 0.981 | locus YJR043C, strain POL32, active compounds read low 0.999 | locus YJR075W, strain HOC1, active compounds read low 1.01 | locus YLR039C, strain RIC1, active compounds read low 1.08 | locus YLR058C, strain SHM2 (second series), active compounds read low 0.995 | locus YLR085C, strain ARP6, active compounds read low 1.01 | locus YLR262C, strain YPT6, active compounds read low 1.1 | locus YML094W, strain GIM5, active compounds read low 0.991 | locus YMR219W, strain ESC1, active compounds read low 1 | locus YMR263W, strain SAP30, active compounds read low 0.985 | locus YNL153C, strain GIM3, active compounds read low 1.01 | locus YNL298W, strain CLA4 (second series), active compounds read low 0.957 | locus YNL322C, strain KRE1, active compounds read low 0.992 | locus YNR030W, strain Alg12, active compounds read low 0.981 | locus YOL006C, strain TOP1, active compounds read low 1.01 | locus YPL055C, strain LGE1, active compounds read low 0.979 | locus YPL241C, strain CIN2, active compounds read low 0.996 | locus YPR135W, strain CTF4, active compounds read low 1.02
